Laboratory results reported in PubChem BioAssay AID1159580 (chemical genetic matrix, 2015).
Values joined by “and” are separate entries in the source; they are usually repeats but may differ in a detail not shown here. Equal entries are not always repeated. The campaign covered roughly 5,500 compounds. About 2,000 (36%) were called active. Another 18% or so got no clear call; they are omitted. Rule as the data show it: active = normalized growth mostly below about 0.91 (no sharp cut-off); inconclusive = no clear call, values can overlap the other calls; inactive = mostly above about 0.92. Some of the results follow.

Test: chemical genetic growth profiling, strain panel (AID 1159580);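 also: tested at 20 µM; growth read once vehicle control cultures reached saturation at 30 °C; 1 = growth at the plate median or of vehicle wells; lower values mean less growth of the strain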
Settings: growth OD

Measured: normalized growth

NCCc1cnc[nH]1
inactive: S. cerevisiae deletion strains, locus YJR066W, strain TOR1, active compounds read low 0.985 | S. cerevisiae deletion strains, locus YJR075W, strain HOC1, active compounds read low 1.01 | S. cerevisiae deletion strains, locus YKL009W, strain mrt4, active compounds read low 1.01 | S. cerevisiae deletion strains, locus YKL068W, active compounds read low 1.01 | S. cerevisiae deletion strains, locus YKL085W, strain MDH1 (second series), active compounds read low 1.01 | S. cerevisiae deletion strains, locus YKL085W, strain MDH1, active compounds read low 1.01 | S. cerevisiae deletion strains, locus YKL160W, strain elf1, active compounds read low 1.02 | S. cerevisiae deletion strains, locus YKL190W, strain CNB1, active compounds read low 0.978 | S. cerevisiae deletion strains, locus YKR001C, strain vps1, active compounds read low 1.01 | S. cerevisiae deletion strains, locus YKR026C, strain gcn3, active compounds read low 1.02 | S. cerevisiae deletion strains, locus YKR091W, strain srl3, active compounds read low 1.02 | S. cerevisiae deletion strains, locus YLL001W, strain dnm1, active compounds read low 1.02 | S. cerevisiae deletion strains, locus YLL026W, active compounds read low 1.02 | S. cerevisiae deletion strains, locus YLL041C, strain sdh2, active compounds read low 1.02 | S. cerevisiae deletion strains, locus YLR027C, strain aat2, active compounds read low 1.01 | S. cerevisiae deletion strains, locus YLR039C, strain RIC1, active compounds read low 1.05 | S. cerevisiae deletion strains, locus YLR058C, strain SHM2, active compounds read low 1.01 | S. cerevisiae deletion strains, locus YLR102C, strain apc9, active compounds read low 1.02 | S. cerevisiae deletion strains, locus YLR113W, strain HOG1, active compounds read low 0.985 | S. cerevisiae deletion strains, locus YLR221C, strain rsa3, active compounds read low 1.05 | S. cerevisiae deletion strains, locus YLR258W, strain gsy2, active compounds read low 1.02 | S. cerevisiae deletion strains, locus YLR262C, strain YPT6 (second series), active compounds read low 1.06 | S. cerevisiae deletion strains, locus YLR262C, strain YPT6, active compounds read low 1 | S. cerevisiae deletion strains, locus YLR268W, strain sec22, active compounds read low 1.02 | S. cerevisiae deletion strains, locus YLR320W, strain mms22, active compounds read low 1.04 | S. cerevisiae deletion strains, locus YLR330W, strain CHS5, active compounds read low 1.01 | S. cerevisiae deletion strains, locus YLR342W, strain FKS1 (second series), active compounds read low 0.997 | S. cerevisiae deletion strains, locus YLR342W, strain FKS1, active compounds read low 1.02 | S. cerevisiae deletion strains, locus YLR357W, strain rsc2, active compounds read low 1 | S. cerevisiae deletion strains, locus YLR370C, strain arc18, active compounds read low 1.01 | S. cerevisiae deletion strains, locus YLR371W, strain rom2, active compounds read low 1 | S. cerevisiae deletion strains, locus YLR384C, strain iki3, active compounds read low 1.02 | S. cerevisiae deletion strains, locus YLR418C, strain cdc73, active compounds read low 1.04 | S. cerevisiae deletion strains, locus YML016C, strain PPZ1, active compounds read low 1.01 | S. cerevisiae deletion strains, locus YML032C, strain rad52, active compounds read low 1.01 | S. cerevisiae deletion strains, locus YML120C, strain ndi1, active compounds read low 1.02 | S. cerevisiae deletion strains, locus YML124C, strain tub3, active compounds read low 1.01 | S. cerevisiae deletion strains, locus YMR058W, strain fet3, active compounds read low 1.02 | S. cerevisiae deletion strains, locus YMR078C, strain ctf18, active compounds read low 1.02 | S. cerevisiae deletion strains, locus YMR125W, strain sto1, active compounds read low 1.02 | S. cerevisiae deletion strains, locus YMR129W, active compounds read low 1.02 | S. cerevisiae deletion strains, locus YMR205C, strain PFK2, active compounds read low 1.04 | S. cerevisiae deletion strains, locus YMR223W, strain ubp8, active compounds read low 1.03 | S. cerevisiae deletion strains, locus YMR231W, strain pep5, active compounds read low 1.01 | S. cerevisiae deletion strains, locus YMR307W, strain GAS1, active compounds read low 0.923 and 0.999 | S. cerevisiae deletion strains, locus YNL067W, strain RPL9B, active compounds read low 0.995 | S. cerevisiae deletion strains, locus YNL071W, strain lat1, active compounds read low 1.02 | S. cerevisiae deletion strains, locus YNL128W, strain TEP1, active compounds read low 1 | S. cerevisiae deletion strains, locus YNL183C, strain NPR1, active compounds read low 0.962 | S. cerevisiae deletion strains, locus YNL209W, strain ssb2, active compounds read low 1.02 | S. cerevisiae deletion strains, locus YNL233W, strain BNI4, active compounds read low 1.01 | S. cerevisiae deletion strains, locus YNL248C, strain rpa49, active compounds read low 1.02 | S. cerevisiae deletion strains, locus YNL250W, strain rad50, active compounds read low 1.05 | S. cerevisiae deletion strains, locus YNL271C, strain bni1, active compounds read low 1.03 | S. cerevisiae deletion strains, locus YNL298W, strain CLA4, active compounds read low 1.02 | S. cerevisiae deletion strains, locus YNL307C, strain MCK1, active compounds read low 1.02 | S. cerevisiae deletion strains, locus YNL322C, strain KRE1 (second series), active compounds read low 1.03 | S. cerevisiae deletion strains, locus YNR049C, strain mso1, active compounds read low 1.04 | S. cerevisiae deletion strains, locus YNR052C, strain pop2, active compounds read low 1.01 | S. cerevisiae deletion strains, locus YOL012C, strain htz1 1.37 | S. cerevisiae deletion strains, locus YOL147C, strain pex11, active compounds read low 1.02 | S. cerevisiae deletion strains, locus YOR001W, strain rrp6, active compounds read low 1.01 | S. cerevisiae deletion strains, locus YOR061W, strain CKA2, active compounds read low 1.01 | S. cerevisiae deletion strains, locus YOR069W, strain VPS5, active compounds read low 1 | S. cerevisiae deletion strains, locus YOR070C, strain gyp1, active compounds read low 1.02 | S. cerevisiae deletion strains, locus YOR080W, strain dia2, active compounds read low 1.01 | S. cerevisiae deletion strains, locus YOR083W, strain WHI5, active compounds read low 1.03 | S. cerevisiae deletion strains, locus YOR106W, strain vam3, active compounds read low 1 | S. cerevisiae deletion strains, locus YOR136W, strain idh2, active compounds read low 1.02 | S. cerevisiae deletion strains, locus YOR144C, strain elg1, active compounds read low 1.01 | S. cerevisiae deletion strains, locus YOR184W, strain ser1, active compounds read low 1.02 | S. cerevisiae deletion strains, locus YOR231W, strain MKK1, active compounds read low 1 | S. cerevisiae deletion strains, locus YOR265W, strain rbl2, active compounds read low 1.02 | S. cerevisiae deletion strains, locus YOR270C, strain vph1, active compounds read low 1.07 | S. cerevisiae deletion strains, locus YOR290C, strain snf2, active compounds read low 0.969 | S. cerevisiae deletion strains, locus YOR316C, strain cot1, active compounds read low 1.02 | S. cerevisiae deletion strains, locus YPL051W, strain arl3, active compounds read low 1 | S. cerevisiae deletion strains, locus YPL078C, strain atp4, active compounds read low 1.02 | S. cerevisiae deletion strains, locus YPL106C, strain sse1, active compounds read low 1.03 | S. cerevisiae deletion strains, locus YPL240C, strain hsp82, active compounds read low 1.01 | S. cerevisiae deletion strains, locus YPL241C, strain CIN2, active compounds read low 1 | S. cerevisiae deletion strains, locus YPR119W, strain clb2, active compounds read low 1.01 | S. cerevisiae deletion strains, locus YPR141C, strain kar3, active compounds read low 1.01 | S. cerevisiae deletion strains, locus YPR163C, strain tif3, active compounds read low 1.03 | S. cerevisiae deletion strains, locus YPR167C, strain met16, active compounds read low 1.02 | S. cerevisiae deletion strains, strain wtn01, active compounds read low 1.01 | S. cerevisiae strains, strain wild type, active compounds read low 0.988
active: S. cerevisiae deletion strains, locus YNL153C, strain GIM3, active compounds read low 0.778 | S. cerevisiae deletion strains, locus YNL175C, strain NOP13, active compounds read low 0.381 | S. cerevisiae deletion strains, locus YNL197C, strain WHI3, active compounds read low 0.662 | S. cerevisiae deletion strains, locus YOR083W, strain WHI5 (second series), active compounds read low 0.582
